These results are taken from PubChem BioAssay (NCATS).

Molecules are shown by their SMILES. Records with an inconclusive call do not appear. Activity calls are given as the source filed them. Calls come from the whole dose curve; as a rule, active = well fitted curve in the direction sought with a large enough effect; inconclusive = small, poorly fitted or top-dose-only effect, or another doubt; inactive = no such curve, though single readings can be large; an effect the other way counts as inactive or inconclusive.

Assay [1] in a line: qHTS of pediatric cancer cell lines to identify multiple opportunities for drug repurposing: Confirmatory screen for OHS-50 cells (AID 1347128).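 Note: compound exposure lasted 48 h at 37 degrees C; nearly all actives have a fitted effect of over 55% in size.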 Note: potency is the fitted concentration of half-maximal effect. Particulars: OHS-50 osteosarcoma cells viability; series mostly up to 45.9 µM. The essentials:
(§1)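 Cells (500-1,000/well) rested 5 h, then received compounds for 48 h; metabolically active cells were measured by CellTiter-Glo luminescence. Final concentrations spanned up to 46 µM (MIPE, 11-point) or 0.59 nM-46 µM (NPC, 8-point) in primary screens, 11-point in follow-ups.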

Assay [2] in a line: qHTS of pediatric cancer cell lines to identify multiple opportunities for drug repurposing: Confirmatory screen for SK-N-SH cells (AID 1347129).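 Note: cells exposed to compound for 48 h before viability read; nearly all actives have a fitted effect of over 60% in size.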 Note: potency is the fitted concentration of half-maximal effect. Particulars: SK-N-SH neuroblastoma cell viability; series mostly up to 46.1 µM. The essentials: as §1
(In general: Quantitative high-throughput screening tests each substance at several concentrations.)

The test system of assay [3] is Zika virus NS2B-NS3 protease. As to the kind of experiment: Primary screen GU AMC qHTS for Zika virus inhibitors (AID 1347154). Note: nearly all actives have a fitted effect of over 70% in size. Note: potency is the fitted concentration of half-maximal effect. Particulars: Zika NS2B-NS3 unlinked protease, AMC fluorogenic substrate; series mostly up to 54.1 µM. The essentials:
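Fluorogenic AMC-substrate cleavage by noncovalent NS2B-NS3 protease complex (25 nM, pH 8.0 Tris buffer with Tween 20) followed for 15 minutes at room temperature (~20% conversion). Percent inhibition from ex340/em450 signal change, fitted by 4-parameter Hill equation.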

The test system of assay [4] is Zika virus NS2B-NS3 protease (unlinked complex). As to the kind of experiment: Primary screen GU Rhodamine qHTS for Zika virus inhibitors: Unlinked NS2B-NS3 protease assay (AID 1347159). Note: nearly all actives have a fitted effect of over 60% in size. The following applies: Recombinant ZIKV NS2B-NS3 protease, Rhodamine110 substrate fluorescence; series mostly up to 107 µM. The method, boiled down: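 Noncovalent NS2B hydrophilic domain/NS3 protease complex (25 nM final) in 10 mM Tris-HCl pH 8.0, 0.01% Tween 20, preincubated 15 min with compounds (up to 114 microM), then 1.5 microM Rhodamine110 substrate. Fluorescence change over 15 min fitted to 4-parameter Hill.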

For assay [5], the system named is Zika virus NS2B-NS3 protease (linked construct). Description: Primary screen NINDS Rhodamine qHTS for Zika virus inhibitors (AID 1347160). Note: nearly all actives have a fitted effect of over 55% in size. The following applies: purified NS2B-NS3 protease, Rhodamine110 substrate fluorescence; series mostly up to 57.1 µM. The essentials: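 Purified NS2B-NS3 protease with the NS2B hydrophilic domain joined by a flexible linker (25 nM) in 10 mM Tris-HCl pH 8.0, 0.01% Tween 20, preincubated 15 min at RT with compound; Rhodamine110 peptide substrate 1.5 µM; fluorescence change over 15 min; 4-parameter Hill fit.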

For assay [6], the target named is N-terminal Xaa-Pro-Lys N-methyltransferase 1 (Homo sapiens) (UniProt Q9BV86). Description: qHTS Assay for Inhibitors of N-terminal methyltransferase 1 (NTMT1): LOPAC validation of the NTMT1 SAHH-coupled ThioGlo3 Assay (AID 1347143).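 Note: SAH from peptide methylation measured as thiol fluorescence via SAHH coupling and ThioGlo3; nearly all actives have a fitted effect of over 70% in size.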 Note: potency is the fitted concentration of half-maximal effect. Particulars: recombinant NTMT1, SAHH-coupled ThioGlo3 fluorescence; series mostly up to 114 µM. The essentials: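 Inhibition of NTMT1 methylation of peptide SPKRIA is followed by converting SAH with SAHH and labelling the released thiol with ThioGlo3. Plates are read at 340/450nm before and 30 min after reagent addition, both at room temperature.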
Sequence of N-terminal Xaa-Pro-Lys N-methyltransferase 1 (Homo sapiens) (Q9BV86 whole entry, looked up): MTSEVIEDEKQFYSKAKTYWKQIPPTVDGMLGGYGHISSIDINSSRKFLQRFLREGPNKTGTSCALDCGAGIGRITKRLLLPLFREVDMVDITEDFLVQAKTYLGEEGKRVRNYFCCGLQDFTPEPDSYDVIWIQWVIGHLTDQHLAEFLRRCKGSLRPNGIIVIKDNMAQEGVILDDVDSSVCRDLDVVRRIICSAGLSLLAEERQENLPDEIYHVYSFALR

Assay [7] deals with Zika virus NS2B-NS3 protease (unlinked). Description: Optimization of GU AMC qHTS for Zika virus inhibitors: Unlinked NS2B-NS3 protease assay (AID 1347151). Note: nearly all actives have a fitted effect of over 80% in size. Note: potency is the fitted concentration of half-maximal effect. The following applies: recombinant ZIKV NS2B-NS3 protease, fluorogenic AMC substrate; series mostly up to 52.5 µM. The essentials: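 Unlinked protease (25 nM final); buffer 10 mM Tris-HCl pH 8.0 + 0.01% Tween 20; AMC substrate; 15 min RT, dark; Δfluorescence normalized to no-inhibitor/no-enzyme controls; 4-parameter Hill fit.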

Assay [8] has as its system Zika virus NS2B-NS3 protease (unlinked complex). Description: Confirmatory screen GU AMC qHTS for Zika virus inhibitors (AID 1347153).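 For Potency: enzyme at 25 nM with substrate at 10 µM below its Km of 18.3 µM; potency is the fitted concentration of half-maximal effect.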 Note: nearly all actives have a fitted effect of over 70% in size. The following applies: Recombinant NS2B-NS3 protease, AMC substrate fluorescence; series mostly up to 57.1 µM. The essentials:
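Unlinked NS2B-NS3 complex (25 nM) in 10 mM Tris-HCl pH 8.0, 0.01% Tween 20 preincubated 15 min with compound, then 10 microM Bz-Nle-KRR-AMC (Km 18.3 µM). Fluorescence change over 15 min, normalized, Hill-fitted.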

Assay [9] can be described thus: Confirmatory screen NINDS Rhodamine qHTS for Zika virus inhibitors (AID 1347161). Note: nearly all actives have a fitted effect of over 60% in size. The following applies: purified enzyme assay, Rhodamine110 substrate fluorescence, 15 min; series mostly up to 114 µM. The method, boiled down:
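qHTS dose-response: 25 nM linked protease, pH 8.0 Tris/Tween buffer, cpd titration, 15 min RT preinc, 1.5 microM Rhod110 peptide, 15 min reaction (~15% conversion), Ex480/Em540; 4-parameter Hill fit.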

Assay [10] deals with Lysine-specific demethylase 5B (Homo sapiens) (UniProt Q9UGL1). As to the kind of experiment: Optimization screen for KDM5B Histone Demethylases FDH coupled qHTS against the LOPAC library (AID 1347166). Particulars: KDM5B demethylation, FDH-coupled NADH fluorescence (FDH is formaldehyde dehydrogenase); series mostly up to 57.5 µM. The essentials:
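KDM5BDeltaAP (200nM final) preincubated 10 min with compound, then 12.5uM H3K4Me3, 25uM a-ketoglutarate, ascorbate, Fe(II), NAD+ and FDH added; 50mM HEPES pH 7.5, 0.01% Tween-20. NADH fluorescence (340/450 nm) change over 30 min, room temperature.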

Assay [11] in a line: Vero cells viability qHTS for Zika virus inhibitors (AID 1347167). The following applies: cytotoxicity counter-screen (Zika); series mostly up to 45.9 µM. The method, boiled down: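 Compounds were tested in concentration series on cells grown in DMEM containing 4% FBS. After 24 to 48 hours, cellular ATP was measured by luminescence with CellTiter Glo.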
A short description of assay [12]: qHTS to identify inhibitors of the type 1 interferon - major histocompatibility complex class I in skeletal muscle: primary screen against the NCATS LOPAC collection (AID 1347405).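 Note: lytic HiBiT luminescence reporting HLA-B protein level.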 The following applies: iHSKM muscle cells, IFN-b-induced MHC-I HiBiT luminescence, 24 h; series mostly up to 45.9 µM. The essentials: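 CRISPR-engineered immortalized human myoblasts (C25cl48) with HiBiT fused to endogenous HLA-B*08:01, stimulated with 4 ng/ml IFN-beta. LOPAC compounds tested as a 7-point 1:4.3 titration (top 46 uM final), 24 h at 37 C; lytic HiBiT luminescence read.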

The nature of assay [13]: qHTS for inhibitors of adenylyl cyclases using a fission yeast platform: a pilot screen against the NCATS LOPAC library (AID 1347410). The following applies: S. pombe CHP2027, fbp1-GFP fluorescence, 18 h, yeast expressing mammalian AC9 and human GNAS; series mostly up to 57.5 µM. The essentials:
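Fission yeast qHTS: CHP2027 cells (AC9-GNAS-PDE4D2, fbp1-GFP), 5x10^6 cells/mL working density, EMM + His/Lys/Ura; LOPAC at up to 57 µM final; 18 h dark, 30C; GFP by laser cytometry. DPI positive control, DMSO vehicle.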

Assay [14] deals with Furin (Homo sapiens) (UniProt P09958). As to the kind of experiment: Furin counterscreen qHTS for Zika virus inhibitors (AID 1347149). Note: nearly all actives have a fitted effect of over 70% in size. Note: potency is the fitted concentration of half-maximal effect. Particulars: furin enzymatic counterscreen, fluorogenic substrate; series mostly up to 57.5 µM. The method, boiled down:
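Fluorogenic cleavage of BOC-RVRR-AMC (2 microM final, Km ~15 µM) was monitored (ex 340, em 450 nm) at 37C after 15 min RT preincubation of 5 nM furin with compounds in HEPES pH 7.0 buffer with CaCl2 and Triton X-100. Percent inhibition was fitted to a 4-parameter Hill curve.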
Background: The purpose of a counterscreen is to sort out artefacts and off-target activity.

Assay [15] is described as follows: Tertiary RLuc qRT-PCR qHTS assay for Zika virus inhibitors (AID 1347169). Note: potency is the fitted concentration of half-maximal effect; nearly all actives have a fitted effect of over 55% in size. The following applies: infected Vero cells, reporter luminescence, 48-72 h; series mostly up to 45.9 µM. The essentials: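 Vero, 1,000 cells/well, o/n 37 C; cpd pinned in DMSO; ZIKV-RLuc Cambodian, MOI 1-2, 48-72 h 37 C; live-cell RLuc substrate, lum read at 1-1.5 h.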
A general note: In qPCR the cycle at which signal appears reflects the starting amount.

Assay [16] is described as follows: qHTS to identify inhibitors of the type 1 interferon - major histocompatibility complex class I in skeletal muscle: primary screen against the NCATS Pharmaceutical Collection (AID 1347407). Particulars: human skeletal muscle cells, IFN-b-induced MHC-I HiBiT luminescence, 24 h; series mostly up to 45.9 µM. The method, boiled down: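 Luminescence from HiBiT-tagged endogenous HLA-B*08:01 served as the read-out of IFN-beta-induced MHC class I in CRISPR-engineered C25cl48 myoblasts. Cells received 4 ng/ml IFN-beta plus compound (high final 46 uM, […]) for 24 h.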

Sequence of Furin (Homo sapiens) (P09958 whole entry, looked up): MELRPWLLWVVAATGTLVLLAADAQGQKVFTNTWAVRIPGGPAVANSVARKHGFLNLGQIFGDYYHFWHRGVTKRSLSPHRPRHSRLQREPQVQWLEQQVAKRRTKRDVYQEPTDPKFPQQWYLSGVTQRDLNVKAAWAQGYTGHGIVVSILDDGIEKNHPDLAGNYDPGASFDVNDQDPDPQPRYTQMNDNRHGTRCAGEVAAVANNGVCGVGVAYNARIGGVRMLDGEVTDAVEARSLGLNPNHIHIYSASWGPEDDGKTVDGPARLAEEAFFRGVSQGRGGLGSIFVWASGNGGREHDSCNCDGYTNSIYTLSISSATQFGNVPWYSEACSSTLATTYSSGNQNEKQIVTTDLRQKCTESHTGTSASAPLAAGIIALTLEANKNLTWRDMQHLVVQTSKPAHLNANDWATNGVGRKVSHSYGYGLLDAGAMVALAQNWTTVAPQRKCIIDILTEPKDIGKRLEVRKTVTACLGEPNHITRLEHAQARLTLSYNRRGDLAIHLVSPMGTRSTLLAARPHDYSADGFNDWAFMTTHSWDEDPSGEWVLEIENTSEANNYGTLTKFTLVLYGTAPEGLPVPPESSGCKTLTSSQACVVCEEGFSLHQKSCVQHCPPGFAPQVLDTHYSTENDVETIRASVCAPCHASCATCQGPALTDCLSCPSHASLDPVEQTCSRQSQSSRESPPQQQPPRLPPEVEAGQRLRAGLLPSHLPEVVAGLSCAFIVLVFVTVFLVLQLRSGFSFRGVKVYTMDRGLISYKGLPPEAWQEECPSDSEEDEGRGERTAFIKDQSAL
Sequence of Lysine-specific demethylase 5B (Homo sapiens) (Q9UGL1 whole entry, looked up): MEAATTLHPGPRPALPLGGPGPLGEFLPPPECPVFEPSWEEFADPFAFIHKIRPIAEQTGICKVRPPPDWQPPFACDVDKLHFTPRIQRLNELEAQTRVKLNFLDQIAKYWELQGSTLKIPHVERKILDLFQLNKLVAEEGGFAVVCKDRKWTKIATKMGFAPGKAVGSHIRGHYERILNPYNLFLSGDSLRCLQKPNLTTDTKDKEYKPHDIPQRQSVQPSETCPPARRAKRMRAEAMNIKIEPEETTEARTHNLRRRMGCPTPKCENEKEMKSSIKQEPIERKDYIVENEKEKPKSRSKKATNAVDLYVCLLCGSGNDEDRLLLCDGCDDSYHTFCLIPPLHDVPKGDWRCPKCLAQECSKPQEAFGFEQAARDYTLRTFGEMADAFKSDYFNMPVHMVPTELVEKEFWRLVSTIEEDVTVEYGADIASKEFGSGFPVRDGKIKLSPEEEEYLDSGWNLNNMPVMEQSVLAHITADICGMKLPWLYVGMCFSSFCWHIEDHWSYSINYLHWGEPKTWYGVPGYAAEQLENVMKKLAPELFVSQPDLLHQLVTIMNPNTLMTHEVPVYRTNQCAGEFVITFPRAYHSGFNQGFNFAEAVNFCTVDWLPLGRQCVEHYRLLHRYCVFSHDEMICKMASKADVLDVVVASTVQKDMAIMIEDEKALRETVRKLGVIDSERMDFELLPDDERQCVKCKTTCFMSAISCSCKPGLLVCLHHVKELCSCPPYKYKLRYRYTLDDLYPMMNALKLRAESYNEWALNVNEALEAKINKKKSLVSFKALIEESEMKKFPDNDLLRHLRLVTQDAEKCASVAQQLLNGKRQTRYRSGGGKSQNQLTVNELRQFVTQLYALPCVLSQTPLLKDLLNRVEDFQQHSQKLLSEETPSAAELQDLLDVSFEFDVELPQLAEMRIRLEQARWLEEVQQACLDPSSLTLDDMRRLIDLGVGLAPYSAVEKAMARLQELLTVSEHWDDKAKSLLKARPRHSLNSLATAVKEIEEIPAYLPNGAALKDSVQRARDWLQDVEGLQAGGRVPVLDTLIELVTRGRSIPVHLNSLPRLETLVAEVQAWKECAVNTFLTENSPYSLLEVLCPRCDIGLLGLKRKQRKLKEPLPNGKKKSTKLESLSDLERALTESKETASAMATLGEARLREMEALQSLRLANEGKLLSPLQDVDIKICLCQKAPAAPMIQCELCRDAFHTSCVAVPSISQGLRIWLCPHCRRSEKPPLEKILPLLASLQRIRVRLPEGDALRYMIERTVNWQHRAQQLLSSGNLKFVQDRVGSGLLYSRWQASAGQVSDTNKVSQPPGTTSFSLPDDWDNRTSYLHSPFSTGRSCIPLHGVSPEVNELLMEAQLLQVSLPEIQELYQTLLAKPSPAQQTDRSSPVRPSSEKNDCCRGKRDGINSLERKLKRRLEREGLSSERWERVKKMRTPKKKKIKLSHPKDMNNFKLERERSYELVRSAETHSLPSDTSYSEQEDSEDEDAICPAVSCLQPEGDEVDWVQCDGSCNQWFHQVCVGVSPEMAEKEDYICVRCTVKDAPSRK

Turning to `O=C(c1cc(Cc2n[nH]c(=O)c3ccccc23)ccc1F)N1CCN(C(=O)C2CC2)CC1`, the Potency entry in assay [1], in assay [3], in [4] and in assay [5] was “inactive” each time. For the same molecule, the Potency in [2] is 14.8 µM (active).
As to `CN1CCN(CCCN2c3ccccc3Sc3ccc(C(F)(F)F)cc32)CC1`, the Potency in [1] was 20.8 µM (active); in assay [2] it was 16.6 µM (active); in assay [6] it was 44.7 µM (active). The Potency entry in assay [7], in [8], in assay [3], in [9] and in assay [12] was “inactive” in each case. For the same molecule, the molecule was classed as inactive in assay [10], in assay [11] and in [13].
As for `Nc1nc2c(ncn2COCCO)c(=O)[nH]1`, the Potency entry in assay [1], in [2], in assay [6], in assay [7] and in assay [3] was “inactive” each time. For the same molecule, the molecule was called inactive in [10] and in assay [13].
In the case of `CO[C@@H]1[C@H](N(C)C(=O)c2ccccc2)C[C@H]2O[C@]1(C)n1c3ccccc3c3c4c(c5c6ccccc6n2c5c31)C(=O)NC4`, in [2], the Potency entry is “inactive”.
On to `COc1ccc(-c2ccc3c(N4CCOCC4)nc(N4C[C@@H](C)O[C@@H](C)C4)nc3n2)cc1CO`, for which the Potency in assay [2] is 8.33 µM (active); in assay [14], 24.1 µM (active); in [8], 27.1 µM (active); in assay [3], 19.2 µM (active). Besides, in [11], the molecule was classed as inactive.
Take `OC[C@H](Cc1ccccc1)Nc1nc(Oc2ccc3c(c2)CCC3)nc2c1ncn2Cc1ccc(-c2ccccc2)cc1`: the Potency result in [2] and in assay [3] was “inactive” in each case.
As for `Cn1cnc([N+](=O)[O-])c1Sc1ncnc2nc[nH]c12`, the Potency in [1] was 4.24 µM (active); in assay [15], 26.9 µM (active). Moreover, the Potency result in [6], in [14], in assay [7], in assay [3] and in assay [12] was “inactive” throughout. Besides, the result in [10], in [11], in [16] and in assay [13] was inactive.
As to `Oc1cccc(-c2nc(N3CCOCC3)c3oc4ncccc4c3n2)c1`, the values for the Potency in assay [1] and in [2] were 3.02 µM (active) and 4.18 µM (active), respectively.
For the molecule `C[C@]1(c2nc3c(C(N)=O)cccc3[nH]2)CCCN1`, the Potency entry in assay [1], in assay [2] and in [3] was “inactive” in each case.
As to `NC(N)=NC(=O)c1nc(Cl)c(N)nc1N`, the Potency entry in assay [1], in [2] and in assay [12] was “inactive” each time. The Potency is 50.1 µM (active) in assay [6] and 23.8 µM (active) in assay [7]. Besides, the outcome in assay [16] and in [13] was inactive.
As for `COc1ccc(-c2ccc3c(N4CCOC[C@H]4C)nc(N4CCOC[C@H]4C)nc3n2)cc1CO`, the Potency in assay [1] was 2.08 µM (active); in assay [2] it was 0.526 µM (active); in assay [3], 6.81 µM (active).
In the case of `Nc1nc2[nH]cc(CCc3ccc(C(=O)N[C@@H](CCC(=O)O)C(=O)O)cc3)c2c(=O)[nH]1`, the Potency result in assay [1], in assay [2] and in assay [3] was “inactive” throughout.
For the molecule `COc1cccc2cc(-c3nc(C4CCC(C(=O)O)CC4)n4ncnc(N)c34)[nH]c12` (centres undefined), the Potency result in [1], in assay [4] and in assay [5] was “inactive” in each case. Moreover, the Potency in [2] was 10.5 µM (active).
